Results: PubChem BioAssay (NCI)
The panel holds about 83,000 compounds, 20% with a hit somewhere; the sample as a whole holds those more often.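 Results are percent growth after 48 hours of single-concentration exposure. 100 means growth as in untreated cells, lower positive values show inhibition; negative values down to -100 show cell death.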 Active and inactive are the calls of the source. The calls were made as follows: active = growth percent below 10; inactive = the rest.

Tests used:
Assay in all cases: NCI-60 one-dose screen, 48 h (100 = growth as untreated, 0 = no growth, -100 = all killed)
Settings in all cases: 10 µM unless noted
DU-145 prostate = test system: DU-145 prostate
K-562 leukemia = test system: K-562 leukemia
MALME-3M melanoma = test system: MALME-3M melanoma
RXF 393 renal = test system: RXF 393 renal
SF-268 CNS = test system: SF-268 CNS
SF-295 CNS = test system: SF-295 CNS
SF-539 CNS = test system: SF-539 CNS
UACC-257 melanoma = test system: UACC-257 melanoma
M14 melanoma = test system: M14 melanoma
HCT-15 colon = test system: HCT-15 colon
HT29 colon = test system: HT29 colon
SNB-75 CNS = test system: SNB-75 CNS
SNB-19 CNS = test system: SNB-19 CNS
U251 CNS = test system: U251 CNS
PC-3 prostate = test system: PC-3 prostate
SK-MEL-5 melanoma = test system: SK-MEL-5 melanoma
UACC-62 melanoma = test system: UACC-62 melanoma
SK-MEL-28 melanoma = test system: SK-MEL-28 melanoma

Measured: growth

COc1cc(CNC(=O)/C=C/c2ccc3c(c2)OCO3)ccc1OCc1cn(-c2ccc([N+](=O)[O-])cc2)nn1
inactive: DU-145 prostate 103% | K-562 leukemia 92.8% | MALME-3M melanoma 87.6% | RXF 393 renal 72.2% | SF-268 CNS 86.9% | SF-295 CNS 88% | SF-539 CNS 79.8% | UACC-257 melanoma 91.5% | M14 melanoma 92.9% | HCT-15 colon 97.3% | HT29 colon 121% | SNB-75 CNS 106% | SNB-19 CNS 86.5% | U251 CNS 96.2% | PC-3 prostate 103% | SK-MEL-5 melanoma 89.3% | UACC-62 melanoma 78.9% | SK-MEL-28 melanoma 99.9%

O=C(/C=C/c1ccc(-c2ccccc2)cc1)c1nc2ccccc2n1Cc1ccc(Br)cc1
inactive: DU-145 prostate 80.5% | K-562 leukemia 36% | MALME-3M melanoma 44% | RXF 393 renal 35.3% | SF-268 CNS 62.9% | SF-295 CNS 21.9% | SF-539 CNS 17.7% | UACC-257 melanoma 67.4% | M14 melanoma 74% | HCT-15 colon 37.3% | HT29 colon 41.6% | SNB-75 CNS 56.8% | SNB-19 CNS 57.8% | U251 CNS 27.4% | PC-3 prostate 48.2% | SK-MEL-5 melanoma 72.2% | UACC-62 melanoma 50.2% | SK-MEL-28 melanoma 58.5%

Clc1cccc(Cl)c1/C=C/c1cc(/C=C/c2ccc(Br)cc2)c2ccccc2n1
inactive: DU-145 prostate 110% | K-562 leukemia 99.5% | MALME-3M melanoma 91.8% | RXF 393 renal 83.4% | SF-268 CNS 110% | SF-295 CNS 99.2% | SF-539 CNS 95.7% | UACC-257 melanoma 105% | M14 melanoma 101% | HCT-15 colon 101% | HT29 colon 105% | SNB-75 CNS 95.9% | SNB-19 CNS 92.5% | U251 CNS 101% | PC-3 prostate 96.2% | SK-MEL-5 melanoma 104% | UACC-62 melanoma 83.5% | SK-MEL-28 melanoma 104%

O=C(/C=C/c1cccc(OCc2ccccc2)c1)c1nc2ccccc2[nH]1
active: K-562 leukemia -8.72% | SF-539 CNS -56.5% | M14 melanoma 1.55% | HCT-15 colon -75.5% | HT29 colon -45.7% | U251 CNS -65.8%
inactive: DU-145 prostate 55.9% | MALME-3M melanoma 90.9% | RXF 393 renal 20.4% | SF-268 CNS 62.3% | SF-295 CNS 69.9% | UACC-257 melanoma 70.1% | SNB-75 CNS 66.8% | SNB-19 CNS 53.6% | PC-3 prostate 25.9% | SK-MEL-5 melanoma 72.1% | UACC-62 melanoma 56% | SK-MEL-28 melanoma 94.9%

N/C(=N\c1nc2ccccc2s1)NC(=O)NCCCCCCO
inactive: DU-145 prostate 56.7% | K-562 leukemia 23.4% | MALME-3M melanoma 54% | RXF 393 renal 43.6% | SF-268 CNS 61.6% | SF-295 CNS 21.4% | SF-539 CNS 64.8% | UACC-257 melanoma 29.2% | M14 melanoma 67.3% | HCT-15 colon 57.7% | HT29 colon 76.2% | SNB-75 CNS 20.6% | SNB-19 CNS 51.6% | U251 CNS 69% | PC-3 prostate 47.3% | UACC-62 melanoma 49.1% | SK-MEL-28 melanoma 76.5%
active: SK-MEL-5 melanoma -3.23%

N#Cc1c(-c2cccc(Cl)c2Cl)cc(-c2c[nH]c3ccccc23)[nH]c1=O
inactive: DU-145 prostate 68.1% | K-562 leukemia 30.1% | MALME-3M melanoma 54.4% | RXF 393 renal 36.8% | SF-268 CNS 89.7% | SF-295 CNS 51.7% | SF-539 CNS 68.1% | UACC-257 melanoma 101% | M14 melanoma 34.7% | HCT-15 colon 49.7% | HT29 colon 110% | SNB-75 CNS 79.6% | SNB-19 CNS 77.2% | U251 CNS 68.9% | PC-3 prostate 26.5% | SK-MEL-5 melanoma 51.6% | UACC-62 melanoma 47.7% | SK-MEL-28 melanoma 83.5%

N#Cc1c(-c2ccc(Cl)cc2)nc2n[nH]c(-c3ccc(Cl)cc3)c2c1-c1cccs1
inactive: DU-145 prostate 65.1% | K-562 leukemia 16.9% | MALME-3M melanoma 55.6% | RXF 393 renal 58.2% | SF-268 CNS 72.9% | SF-295 CNS 63.6% | SF-539 CNS 64.1% | UACC-257 melanoma 58.1% | M14 melanoma 64.6% | HCT-15 colon 41.9% | HT29 colon 47% | SNB-75 CNS 77.5% | SNB-19 CNS 75.1% | U251 CNS 58.6% | PC-3 prostate 34.3% | SK-MEL-5 melanoma 40.8% | UACC-62 melanoma 60.9% | SK-MEL-28 melanoma 76.1%

C=C1CC[C@@H]2[C@]3(C)COC(c4cn(-c5ccccc5)nc4-c4ccccc4)O[C@@H]3CC[C@@]2(C)[C@@H]1C/C=C1/C(=O)OC[C@H]1O (stereo partly specified)
active: DU-145 prostate 8.33% | K-562 leukemia -29.9% | MALME-3M melanoma -90.2% | RXF 393 renal -90.8% | SF-268 CNS 8.39% | SF-295 CNS -97.5% | SF-539 CNS -98.6% | UACC-257 melanoma -77.2% | M14 melanoma -80.4% | HCT-15 colon -87% | HT29 colon -70.4% | SNB-75 CNS -18.8% | SNB-19 CNS -60.8% | U251 CNS -88.5% | PC-3 prostate -26.8% | SK-MEL-5 melanoma -100% | UACC-62 melanoma -93.8% | SK-MEL-28 melanoma -84.2%

N#Cc1c(-c2ccc(Cl)cc2)nc2n[nH]c(-c3ccc(Cl)cc3)c2c1-c1ccc(C(F)(F)F)cc1
inactive: DU-145 prostate 19.8% | SNB-19 CNS 11.3%
active: K-562 leukemia -21.3% | MALME-3M melanoma -25.8% | RXF 393 renal -14.7% | SF-268 CNS 6.49% | SF-295 CNS -54% | SF-539 CNS -79.3% | UACC-257 melanoma 7.34% | M14 melanoma -53.3% | HCT-15 colon -47.2% | HT29 colon 0.823% | SNB-75 CNS -17.5% | U251 CNS -33.6% | PC-3 prostate 8.27% | SK-MEL-5 melanoma -84% | UACC-62 melanoma -58.6% | SK-MEL-28 melanoma 1.54%

CC(=O)Oc1ccccc1C(=O)[Se]C(=NC1CCCCC1)NC1CCCCC1
active: DU-145 prostate -80% | K-562 leukemia 3.88% | MALME-3M melanoma -91.8% | RXF 393 renal -99.7% | SF-268 CNS 8.57% | SF-295 CNS -78.9% | SF-539 CNS -98.7% | UACC-257 melanoma -89.9% | M14 melanoma -73.7% | HCT-15 colon -73.5% | HT29 colon -60.8% | SNB-75 CNS -63.3% | SNB-19 CNS -94.9% | U251 CNS -87% | PC-3 prostate -31% | SK-MEL-5 melanoma -89.3% | UACC-62 melanoma -90.7% | SK-MEL-28 melanoma -89.1%

CC(=O)Oc1ccccc1C(=O)[Se]CC(=O)Nc1cccc(C(F)(F)F)c1
inactive: K-562 leukemia 18.6% | PC-3 prostate 24.9%
active: DU-145 prostate 8.88% | MALME-3M melanoma -92.8% | RXF 393 renal -25.5% | SF-268 CNS 2.38% | SF-295 CNS -76.8% | SF-539 CNS -90.1% | UACC-257 melanoma -24.2% | M14 melanoma -37.4% | HCT-15 colon -79.8% | HT29 colon -38.7% | SNB-75 CNS -39.2% | SNB-19 CNS -78.5% | U251 CNS -48.3% | SK-MEL-5 melanoma -86.4% | UACC-62 melanoma -56.7% | SK-MEL-28 melanoma -58.8%

Nc1cc2ccccc2c(=O)n1NC(=O)c1ccc(I)cc1
inactive: DU-145 prostate 102% | K-562 leukemia 90.4% | MALME-3M melanoma 97.4% | RXF 393 renal 108% | SF-268 CNS 94.9% | SF-295 CNS 97.6% | SF-539 CNS 96.5% | UACC-257 melanoma 93.3% | M14 melanoma 102% | HCT-15 colon 102% | HT29 colon 101% | SNB-75 CNS 70% | SNB-19 CNS 95.6% | U251 CNS 97.4% | PC-3 prostate 100% | SK-MEL-5 melanoma 101% | UACC-62 melanoma 93.2% | SK-MEL-28 melanoma 103%

CNC(=O)c1cc(Oc2ccc3nc(NC(=O)Nc4cccc(OC(F)(F)F)c4)sc3c2)ccn1
active: MALME-3M melanoma -25.2% | RXF 393 renal -40.1% | SF-295 CNS -18.9% | SF-539 CNS -57.8% | SNB-75 CNS 6.6% | SNB-19 CNS -46.6% | U251 CNS 2.42% | PC-3 prostate 4.97% | UACC-62 melanoma -4.81%
inactive: DU-145 prostate 36.8% | K-562 leukemia 47.1% | SF-268 CNS 11.8% | UACC-257 melanoma 47.9% | M14 melanoma 44.8% | HCT-15 colon 51.1% | HT29 colon 25% | SK-MEL-5 melanoma 53.7% | SK-MEL-28 melanoma 31.9%

CC(=O)Nc1cccc(Nc2nc(NCc3ccccc3)c3ccccc3n2)c1
active: DU-145 prostate -93.7% | K-562 leukemia -59% | MALME-3M melanoma -94.2% | RXF 393 renal -95.2% | SF-268 CNS -72.8% | SF-295 CNS -98.9% | SF-539 CNS -98% | UACC-257 melanoma -83.6% | M14 melanoma -86.5% | HCT-15 colon -87.1% | HT29 colon -86.5% | SNB-75 CNS -93.8% | SNB-19 CNS -98.3% | U251 CNS -76.4% | PC-3 prostate -73.2% | SK-MEL-5 melanoma -98.2% | UACC-62 melanoma -97.8% | SK-MEL-28 melanoma -95.9%

CC(=O)Nc1cccc(Nc2nccc(N[C@@H](C)c3ccccc3)n2)c1
inactive: DU-145 prostate 24.8% | MALME-3M melanoma 28.7% | RXF 393 renal 21.2% | SF-268 CNS 27.6% | UACC-257 melanoma 40.5% | M14 melanoma 22.6% | SNB-19 CNS 25.6% | U251 CNS 24.4% | PC-3 prostate 30.5% | UACC-62 melanoma 20.6% | SK-MEL-28 melanoma 49.4%
active: K-562 leukemia 7.64% | SF-295 CNS -8.12% | SF-539 CNS 9.09% | HCT-15 colon 7.75% | HT29 colon 2.53% | SNB-75 CNS 7.86% | SK-MEL-5 melanoma -31%

CC1=C(C(=O)c2ccccc2)C(c2ccc(-n3cncn3)cc2)n2c(nc3ccccc32)N1 (stereo unspecified)
inactive: DU-145 prostate 71.7% | K-562 leukemia 74.6% | MALME-3M melanoma 81% | RXF 393 renal 73.6% | SF-268 CNS 77.1% | SF-295 CNS 84% | SF-539 CNS 39.1% | UACC-257 melanoma 89.1% | M14 melanoma 99.2% | HCT-15 colon 83.9% | HT29 colon 93.7% | SNB-75 CNS 76.4% | SNB-19 CNS 74.9% | U251 CNS 71.7% | PC-3 prostate 78.7% | SK-MEL-5 melanoma 89.7% | UACC-62 melanoma 70.6% | SK-MEL-28 melanoma 106%

CC(C)c1ccc2c(N)c(C(=O)Nc3ccc(C(F)(F)F)cn3)sc2n1
active: SK-MEL-5 melanoma 5.02%
inactive: DU-145 prostate 63.8% | K-562 leukemia 33.1% | MALME-3M melanoma 63% | RXF 393 renal 74.5% | SF-268 CNS 91.8% | SF-295 CNS 34.3% | SF-539 CNS 88% | UACC-257 melanoma 60% | M14 melanoma 50.5% | HCT-15 colon 58.7% | HT29 colon 69.5% | SNB-75 CNS 78.6% | SNB-19 CNS 71.5% | U251 CNS 62.9% | PC-3 prostate 44.7% | UACC-62 melanoma 69.7% | SK-MEL-28 melanoma 77.3%
